# Reference: PubChem BioAssay (NCATS)
# Inconclusive results are not listed. A structure can be active in one record and inactive in another. Values without a mark were called inactive. Active and inactive are the calls of the source. Calls come from the whole dose curve; as a rule, active = well fitted cell-killing curve with a large enough effect; inconclusive = small, poorly fitted or top-dose-only effect, or effect the other way; inactive = no such curve, though single readings can be large or run the other way.
# Legend:
# [1] = Viability qHTS for spleen associated tyrosine kinase inhibitor (SYKi) naive MV4-11 cells (AID 1963823); note: nearly all actives have a fitted effect of over 40% in size
# Summary of the method: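 SYKi-naive MV4-11 AML cells, 500 per well, were exposed to library compounds for 72 hr at 37 C, 5% CO2. Viability was then read by CellTiter-Glo luminescence after 10 min at room temperature.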
# [2] = Viability qHTS for spleen associated tyrosine kinase inhibitor (SYKi) drug resistant MV4-11 cells (AID 1963824); note: nearly all actives have a fitted effect of over 35% in size
# Summary of the method: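 CellTiter-Glo luminescence, read 10 min after reagent addition, reports viability after a 72 hr compound exposure. Cells are an MV4-11 line made resistant to SYK inhibition, seeded at 500 per well onto compound-containing plates.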
# Potency is the fitted concentration of half-maximal effect.
SMILES,viability (% of control) [1],Potency [1],Potency [2]
C/C=C(/C)C(=O)OC1C(OC(C)=O)C23C(O)OC4(CCC5C6(C)CCC(OC7OC(C(=O)O)C(O)C(OC8OC(CO)C(O)C(O)C8OC8OC(C)C(O)C(O)C8OC8OCC(O)C(O)C8O)C7OC7OC(CO)C(O)C(O)C7O)C(C)(C)C6CCC5(C)C4(C)CC2OC(C)=O)C3CC1(C)C (stereo not given),43.2% [at 9.25 µM],–,–
CC(C)c1cc2c(c(O)c1O[C@@H]1O[C@H](CO)[C@@H](O)[C@H](O)[C@H]1O)CC1(O)CCC(O)C(C)(C)C1CC2 (stereo not given in full),–,inactive,–
C[C@@H]1C[C@H]2O[C@@H]2/C=C\C=C\C(=O)Cc2c(Cl)c(O)cc(O)c2C(=O)O1,9.93% [at 9.25 µM],32.1 nM (active),71.8 nM (active)
